Most compounds without a hit are left out; they make up all but 27% or so of the library.
Cav3 T inh: human Cav3.2 channel inhibition, primary screen. O95180. Cav3.2-expressing cells, Fluo-4 calcium fluorescence FDSS; hits give low values. B-score at 10 µM. hit rate 4% among 100,000. AID 449739;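 active means single-dose well whose peak fluorescence ratio is a statistical outlier from its plate by either plate-standardised score or position-corrected B-score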
CYP2C19 activ: activators of human cytochrome P450 2C19 | recombinant CYP2C19, luciferin-H EGE luminescence; hits give high values; 0 = fully inhibited enzyme, 1 = untreated enzyme | activation factor at 5 µM | 96,000 tested, under 10 active;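 active means activation factor of at least 2 at 5 µM in the primary screen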
Target sequence (P33261 whole entry, looked up): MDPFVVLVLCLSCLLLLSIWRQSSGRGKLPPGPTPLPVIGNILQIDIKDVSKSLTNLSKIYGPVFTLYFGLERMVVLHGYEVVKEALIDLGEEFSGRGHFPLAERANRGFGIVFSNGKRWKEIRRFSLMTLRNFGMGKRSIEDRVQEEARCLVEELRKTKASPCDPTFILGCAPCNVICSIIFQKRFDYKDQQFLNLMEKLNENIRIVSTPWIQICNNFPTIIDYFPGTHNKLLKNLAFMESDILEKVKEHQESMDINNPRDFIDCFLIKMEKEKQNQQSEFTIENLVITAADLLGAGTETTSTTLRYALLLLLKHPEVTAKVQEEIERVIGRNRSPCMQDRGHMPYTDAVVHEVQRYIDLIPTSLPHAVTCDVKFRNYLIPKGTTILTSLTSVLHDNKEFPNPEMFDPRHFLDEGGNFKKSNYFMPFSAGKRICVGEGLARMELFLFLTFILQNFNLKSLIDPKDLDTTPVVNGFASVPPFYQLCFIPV
CYP2C19 inh: inhibitors of human CYP2C19. CYP2C19 Supersomes, luciferin-H EGE luminescence, 30 min. inhibition, % at 5 µM. hit rate 21% among 96,000;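 active means CYP2C19 inhibition above a set limit at 5 µM in the primary screen, cut at about 50% in these data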
CYP2C9 inh: inhibitors of human CYP2C9. P11712. CYP2C9 Supersomes, luciferin-H conversion, luminescence. inhibition, % at 5 µM. hit rate 20% among 96,000. AID 777;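 active means blocking of liver enzyme CYP2C9 beyond about 50% at 5 µM, limit read from the data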
CYP2C9 activ: increases human cytochrome P450 2C9 activity; P11712; recombinant CYP2C9, luciferin-H conversion, luminescence; hits give high values; factor 1 = untreated enzyme, 0 = blocked; activation factor at 5 µM; hit rate 1.4% among 96,000; AID 1024;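 active means activation factor of 2 or more for CYP2C9 at a 5 µM dose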
Large screens that a line does not name were inactive.

Cc1ccc(S(=O)(=O)c2cc(C#N)c(=O)[nH]c2N)cc1	none
O=C(CN1CCCN(S(=O)(=O)c2ccc(Br)s2)CC1)Nc1ccc(Cl)cc1	CYP2C19 inh 88.3
COc1ccc(CCNC(=O)CN(C)S(=O)(=O)c2cccc3nsnc23)cc1OC	none
CCOC(=O)c1c(C)c(C(=O)NCc2ccc3c(c2)OCO3)c(C)n1C	CYP2C9 inh 60
O=C(CCc1nc(-c2ccccc2F)no1)NCCN1CCc2ccccc2C1	CYP2C19 inh 60
COc1ccc(NC(=O)N(Cc2cc3cc(OC)ccc3[nH]c2=O)CC2CCCO2)cc1 (stereo unspecified)	none
O=C(NCC(c1cccnc1)N1CCN(c2ccccc2)CC1)OCc1ccccc1 (stereo unspecified)	none (no result: CYP2C19 activ, CYP2C19 inh, CYP2C9 inh, CYP2C9 activ)
CCn1c(=O)n(CC(=O)N2CC(C)CC(C)C2)c(=O)c2ccccc21 (stereo unspecified)	none
Cc1ccccc1C(=O)Nc1nc2n(n1)C(c1ccccc1)CC(=O)N2 (stereo unspecified)	none
CC1CCCCN1C(=O)CSc1nnc(-c2ccc(Cl)s2)o1 (stereo unspecified)	CYP2C19 inh 95, CYP2C9 inh 56
CC(C)c1ccc(C2CC(=O)N3CN(C)CSC3=C2C#N)cc1 (stereo unspecified)	none
O=C(O)c1cc([N+](=O)[O-])ccc1C(=O)Nc1ccccc1	none
COc1ccc(CCNc2oc(-c3ccccc3OC)nc2C#N)cc1OC	CYP2C19 inh 98, CYP2C9 inh 72
O/N=C(/CCc1ccccc1)C1(O)CCCCC1	CYP2C19 inh 80.9, CYP2C9 inh 59.4
Cc1cc(=O)n2[nH]c(-c3ccc(Cl)cc3)cc2n1	CYP2C19 inh 75
CN1c2ccccc2Oc2c(c(=O)n(C)c(=O)n2C)C1c1cccc([N+](=O)[O-])c1 (stereo unspecified)	CYP2C9 inh 54
COc1cc(C(=O)Nc2cccc(-c3nc4ncccc4o3)c2C)cc(OC)c1OC	none
CCc1nnc(NC(=O)CSc2nnc(-c3ccccc3OC)n2-c2ccc(C)cc2)s1	CYP2C19 inh 77, CYP2C9 inh 72
CCCc1cc(=O)[nH]c(/N=C(/NC(=O)c2ccccc2)Nc2ccc3c(c2)OCCO3)n1	none (no result: CYP2C19 activ, CYP2C19 inh, CYP2C9 inh, CYP2C9 activ)
CCOc1ccc2nc(NCCCNS(=O)(=O)c3ccc(F)cc3)c(C#N)cc2c1	none (no result: CYP2C19 activ, CYP2C19 inh, CYP2C9 inh, CYP2C9 activ)
COc1ccc(CCNC(=O)/C=C/c2ccc(C)cc2)cc1OC	none
O=C(/C=C/c1ccc(Cl)cc1)N1CCN(c2ccc(Cl)cc2[N+](=O)[O-])CC1	Cav3 T inh -7.47, CYP2C19 inh 53.8
CC(C)(Oc1ccc(Cl)cc1)C(=O)OCC(=O)Nc1ncc(Cl)cc1Cl	Cav3 T inh -6.89, CYP2C19 inh 91.3
O=C(c1cccs1)N(Cc1ccccn1)Cc1ccco1	CYP2C19 inh 54
COc1ccc(OC)c(S(=O)(=O)NC2CCCCC2)c1	none
CCOC(=O)N1CCC(NC(=O)CCc2nc(-c3ccc(C)cc3)no2)CC1	CYP2C9 inh 72.9
CC1=CC(C)(C)N2C(=O)C3(N=C(N)NC(Nc4ccccc4)=N3)c3cc(C)cc1c32 (stereo unspecified)	Cav3 T inh -3.71
Cc1noc(C)c1S(=O)(=O)Nc1ccc(O)c2c(=O)cc(-c3ccccc3Cl)oc12	none (no result: CYP2C19 activ, CYP2C19 inh, CYP2C9 inh, CYP2C9 activ)
C=C(C)COc1ccc(-c2nc(N)ncc2Oc2ccc(OC)cc2)c(O)c1	none (no result: Cav3 T inh)
COc1cc2cc(CN(Cc3nnnn3Cc3ccccc3)CC3CCCO3)c(=O)[nH]c2cc1OC (stereo unspecified)	CYP2C19 inh 98, CYP2C9 inh 68
COc1ccc(N2CCN(C(=O)CSc3nnc(-c4ccc5[nH]c(C)c(C)c5c4)o3)CC2)cc1	none
CC1(C)CC(=O)C2=C(C1)OC(c1cccs1)C(C#N)=C2N (stereo unspecified)	CYP2C19 inh 82.7, CYP2C9 inh 67.9
OCCNc1nc(C2CC2)nc2c1nnn2Cc1ccccc1Cl	CYP2C19 inh 82, CYP2C9 inh 60
COc1ccc(NC(=O)c2ccc(-n3cccn3)nc2)c(OC)c1	none
Cc1nn(-c2ccc(F)cc2)c2sc(C(=O)N3CCCCCC3)cc12	CYP2C19 inh 67.6, CYP2C9 inh 67.7
O=C(CSc1nnc(NC(=O)CN2CCOCC2)s1)Nc1ccccc1	none
Cn1c(C(=O)OCC(=O)NCCc2ccccc2)cc2sccc21	CYP2C9 inh 69
CC1Cc2ccccc2N1S(=O)(=O)c1cnc[nH]1 (stereo unspecified)	CYP2C19 inh 91.6, CYP2C9 inh 98.0
c1ccc(N2CCN(c3nc(-c4ccccn4)nc4ccccc34)CC2)cc1	CYP2C9 inh 59
CCc1c(C)c2cc(Cl)c(O)c(CN3CCCCC3)c2oc1=O	none
COc1ccc(NC(=O)C(=O)NCc2ccncc2)c(OC)c1	CYP2C19 inh 57, CYP2C9 inh 70
O=C1c2ccccc2C(Nc2ccc3c(c2)OCCO3)N1Cc1ccccc1 (stereo unspecified)	Cav3 T inh -6.2, CYP2C19 inh 99, CYP2C9 inh 98
O=C(CCc1nc(-c2cccs2)no1)NCc1ccc(F)cc1Cl	Cav3 T inh -4.54, CYP2C19 inh 87.3, CYP2C9 inh 66.2
CSCc1nnc(NC(=O)c2ccc(S(=O)(=O)N(CC(C)C)CC(C)C)cc2)o1	Cav3 T inh -6
CCOC(=O)c1ccc(-c2c(C(=O)OCC)oc3cc(O)c(CC)cc3c2=O)o1	CYP2C19 inh 67.7, CYP2C9 inh 96.8
Cc1ccc(S(=O)(=O)/C(C#N)=C/c2c(N3CCC(C(N)=O)CC3)nc3c(C)cccn3c2=O)cc1	CYP2C9 inh 80
C=C(C)COc1ccc(-c2n[nH]c(C)c2-c2ccc(Br)cc2)c(O)c1	CYP2C9 inh 57
Cc1nn(-c2ccccn2)c2nc(-c3cccs3)cc(C(=O)NCc3ccco3)c12	CYP2C19 inh 61, CYP2C9 inh 86
N#Cc1nc(Cc2cccc3ccccc23)oc1NCc1ccco1	none
COc1ccc(N(C(=O)c2ccc(Cl)cc2)C2=CC3CCC(C2)N3C)cc1 (stereo unspecified)	none
CCS(=O)(=O)n1nc(-c2ccccc2)cc1N	CYP2C19 inh 67
COc1ccc(S(=O)(=O)NC2CCCCC2)c(C)c1C	CYP2C19 inh 96
COc1ccc(OC)c(N=c2ssnc2Cl)c1	CYP2C19 inh 64, CYP2C9 inh 94
CC(C)Cn1c(CCCNC(=O)c2ccc(F)cc2)nc2ccccc21	none
Cc1ccc(S(=O)(=O)N(Cc2ccc(F)cc2)Cc2ccco2)cc1	none (no result: Cav3 T inh)
COCCN(C(=O)CCC(=O)Nc1cccnc1)C(C(=O)NC1CCCCC1)c1ccccc1 (stereo unspecified)	none
Cc1ccnc(NS(=O)(=O)c2ccc(NC(=O)C3CCCO3)cc2)n1 (stereo unspecified)	none
Cc1ccc(C(=O)Nc2nc(C)c(C)s2)o1	none
CCn1c(SCC(=O)c2cccs2)nnc1-c1ccco1	CYP2C19 inh 76
CC(=O)Nc1sc2c(c1C(c1ccc(F)cc1)N1CCOCC1)CCCC2 (stereo unspecified)	Cav3 T inh -7.1
O=C(N/N=C/c1ccc(O)c(O)c1O)/C(=C/c1ccc([N+](=O)[O-])cc1)NC(=O)c1ccccc1	none
CCOC(=O)Cc1csc(NS(=O)(=O)c2ccc(F)cc2)n1	CYP2C9 inh 50
Nc1nc(SCC(=O)NCC2CCCO2)n[nH]1 (stereo unspecified)	none
O=C(CC1COc2ccccc2O1)NC1CCCCC1 (stereo unspecified)	none
Cc1cccc(N(CC(=O)NC2CCCC2)C(=O)c2cc3cc4cccc(C)c4nc3s2)c1C	Cav3 T inh -3.3, CYP2C9 inh 90
COC(=O)c1ccccc1NC(=O)CN1CCC(NC(=O)c2ccccc2C)CC1	CYP2C19 inh 82, CYP2C9 inh 54
O=c1[nH]c2cc3c(cc2cc1C(c1nnnn1CC1CCCO1)N1CCCC1)OCO3 (stereo unspecified)	none
